Shiga toxin inh = blocks Shiga toxin action in Vero cells; Vero cells, Shiga toxin protein synthesis inhibition reporter; inhibition, % at 38.7 µM; 9.2% of 290,000 active; in the data active = inhibition mostly above about 28%, no sharp cut-off; inactive = mostly below about 43%; note: 0% is about no effect
Marburg entry inh = blocks Marburg virus binding to or entry into cells; Potency, µM (highest dose often 37.8 µM), inactives show at the highest dose activity change, negative = inhibition, most hits filed as inhibitors; 1.8% of 300,000 active; Marburg virus pseudotyped entry inhibition, cell reporter; AID 540276; calls by dose curve; tested in HEK293 cells; note: potency is the fitted concentration of half-maximal effect; % is set by controls: 0 for no effect and ±100 for the full control effect
Lassa entry inh = blocks Lassa virus binding to or entry into cells | Lassa virus pseudotype entry inhibition, cell reporter | Potency, µM (series often up to 37.9 µM), without a hit: at the highest dose activity change, negative = inhibition, most hits filed as inhibitors | 1.2% of 300,000 active | AID 540256; calls by dose curve; tested in HEK293 cells; note: potency is the fitted concentration of half-maximal effect; % is set by controls: 0 for no effect and ±100 for the full control effect; nearly all actives have a fitted effect of over 50% in size
Cycloheximide cs = counter-screen hit for Shiga toxin inhibitors, cycloheximide; cell reporter, cycloheximide protein synthesis inhibition counterscreen; max response, %; 12% of 300,000 active; in the data active = max response mostly above about 13%, no sharp cut-off; inactive = mostly below about 14%; note: read at 38.3 µM for the half of the compounds with a filed dose; 0% is about no effect
* marks the source's active call; other numbers are inactive results; i = inactive; u = inconclusive; x = no result given; + = active, no number; [ ] = another dose, or the depositor's remark. Compounds with a hit are over-represented: about 12% of the library has one in this group of screens.

SMILES	Shiga toxin inh	Marburg entry inh	Lassa entry inh	Cycloheximide cs
COc1ccc(NC(=O)C2CCC(CNS(=O)(=O)c3ccc(Br)s3)CC2)cc1OC (stereo not given)	x	-11.0%[46.1 µM]	-5.0%[46.1 µM]	x
CCn1c(C)nnc1SCC(=O)Nc1nccs1	-4.2	1.4%[46.1 µM]	8.8%	-4.9
CN(C)Cc1c(O)ccc2c(=O)c(-c3ccc(Cl)cc3)coc12	18.2	17.7%	15.1%	14.2*
CN(C(=O)c1ccc2ccccc2c1)c1ccccn1	47.6	-0.3%[46.1 µM]	x	30.1*
CCc1ccc(-c2csc(NC(=O)Oc3ccccc3)n2)cc1	192.6*	38.0%	u	24.8*
O=C(CCN1C(=O)c2ccccc2C1=O)Nc1ccc(-c2nc3ccccc3o2)cc1	82.8*	16.4%	u	18.5*
CN1CCc2cc(Cl)c(O)cc2[C@@H](c2ccccc2)C1	-3.8	-10.3%	-0.4%	-1.2
CCOC(=O)C1(Cc2ccccc2Cl)CCN(C(=O)c2cnccn2)CC1	93.6*	9.7%[46.1 µM]	u	50.0*
Cc1ccc2c(c1)COc1c3ccc(C(=O)NCC4CC4)cc3nn1-2	53.9*	x	x	30.4*
O=C(Nc1ccc2oc(-c3cccnc3)nc2c1)c1cccnc1	33.6	-0.3%	1.5%	-2.3
CC(C)(C)C1CCc2nc(NC(=O)c3cccc(Cl)c3)sc2C1 (stereo not given)	x	u	0.9%[46.1 µM]	x
CCC1c2ccc(C)n2CCN1C(=O)Nc1ccccc1OC (stereo not given)	28.7*	8.3%	7.4%	14.6*
CC(C)(C)OC(=O)N1CCC(c2c(C(=O)NCC3CCN(C4CCCC4)C3)cnn2-c2ccccc2Cl)CC1 (stereo not given)	18.4	x	x	-7.6
Cc1cccc(NC(=O)c2cc(-c3cc(C)c(C)cc3O)n[nH]2)c1	43.2*	u	u	28.3*
O=C(NCCCNC(=O)c1ccccn1)c1ccc(Cl)cc1	-3.9	13.0%[46.1 µM]	7.1%[46.1 µM]	-3.2
O=C(Nc1ccccc1)c1nc2ccccc2s1	89.2*	u	11.2µM*	48.0*
COc1ccc(-c2nc(-c3ccccc3)c(-c3ccc(O)cc3)[nH]2)cc1	x	-16.8%[46.1 µM]	-0.7%[46.1 µM]	x
CCCOc1ccc(NC(=O)CC2C(=O)N(C)C(=S)N2Cc2cccs2)cc1 (stereo not given)	8.1	u	u	6.7
CC1(C2CC2)NC(=O)N(CC(=O)Nc2ccccc2F)C1=O (stereo not given)	x	15.8%	8.5%	x
C=CCn1c(COc2ccccc2F)nnc1SCC(=O)c1c[nH]c2ccccc12	-1.6	12.6µM*	u	-0.6
CCc1ccc(S(=O)(=O)c2cn(Cc3ccc(OC)cc3)c3cc(OC)c(OC)cc3c2=O)cc1	x	-10.3%[46.1 µM]	-23.8%[46.1 µM]	x
Cc1nc(-c2ccccc2)sc1C(N)=O	0.0	6.1%	20.7%	15.3
CNc1oc(-c2ccccc2)nc1C#N	37.5*	-9.7%	5.6%	19.6*
CN1CCN(CC(=O)N(C)c2nc(-c3ccccc3)cs2)CC1	60.4*	u	4.1%	60.6*
O=C(NC1CCN(C(=O)NC2CCCCC2)CC1)c1ccco1	19.2	u	28.9%	-3.0
SMILES	Shiga toxin inh	Marburg entry inh	Lassa entry inh	Cycloheximide cs
COc1ccccc1N1CCN(C(=O)c2cc(-c3ccc(F)cc3)on2)CC1	3.8	u	2.8%[46.1 µM]	-3.8
Nc1ccc(-c2nc3ncccc3o2)cc1	30.9*	x	x	33.7*
OC1c2ccccc2N=C2CCCN21 (stereo not given)	-5.5	x	x	-3.4
Cc1ccc(C)c(N2CCN(S(=O)(=O)c3c(C)noc3/C=C/N(C)C)CC2)c1	-11.9	12.6µM*	u	2.7
COc1ccc(N=Nc2c(N)nn(C)c2N)cc1	x	u	7.4%[46.1 µM]	x
Cc1ccc(-n2c(O)c(C=Nc3ccccc3N)c(=O)[nH]c2=O)cc1C	67.2*	u	u	45.6*
CCC(=O)N/N=c1/sc2ccccc2n1C	27.3	3.3%[46.1 µM]	-3.3%	7.4
CCc1ccc(OCCNC(=O)c2ccco2)cc1	51.9*	x	x	34.4*
Nc1cnc(CNc2ccccc2Cl)cn1	32.0*	x	x	14.1
O=C(CSCc1cccc(Cl)c1)N/N=C/c1ccc(OCC(=O)N2CCCCC2)cc1	-2.8	u	u	13.0*
CCCCOc1ccc(Br)cc1/C(C)=N/NC1=NCCN1	-4.9	10µM*	11.2µM*	-5.5
N/C(CCS(=O)(=O)c1ccc(Cl)cc1)=N\OC(=O)c1ccccc1C(F)(F)F	-4.3	u	22.4µM*	1.5
CCOc1ccc(S(=O)(=O)NC(Cc2c[nH]c3ccccc23)C(=O)O)cc1 (stereo not given)	-4.0	x	x	-3.8
Cn1cccc1CNC(=O)Nc1ccccc1	52.4*	16.6%	u	42.7*
O=C(O)CCCCCNC(=O)Nc1ccc2c(c1)OCCO2	30.4	18.7%	16.2%	15.5
O=C(NCc1ccccc1Cl)c1ccc2c(c1)nnn2C1CCCC1	x	x	6.3%[46.1 µM]	x
COc1cc(NS(=O)(=O)c2ccc(C(=O)O)cc2)c2nc(C)ccc2c1	-2.5	x	x	-2.5
CN(Cc1nc(-c2ccc(Cl)cc2)no1)C(=O)c1ccco1	44.5	u	8.4%[46.1 µM]	12.2*
COc1ccccc1-n1cc(-c2ccc(Br)cc2)[nH]c1=S	30.7	u	-5.8%[46.1 µM]	16.8*
O=c1c(-c2ccc([N+](=O)[O-])cc2)coc2c(O)c(O)ccc12	56.8*	u	u	23.0*
O=C(CSc1ccc2nnc(CCNC(=O)c3ccccc3)n2n1)Nc1ccc(F)cc1F	-21.1	-8.7%	9.5%	1.5
COc1ccc(Cl)cc1NC(=O)Cn1c(=O)n(CCC(=O)NCc2ccc3c(c2)OCO3)c(=O)c2ccccc21	x	-20.4%[46.1 µM]	-0.7%[46.1 µM]	x
Cc1cccc(CNC(=O)Cn2nc(C)c3nn(-c4ccc(Cl)cc4)c(C)c3c2=O)c1	x	x	0.3%[46.1 µM]	x
CCc1nc(SCC(=O)Nc2ccc(OC)cc2[N+](=O)[O-])n[nH]1	-6.4	x	x	-3.0
COc1ccc(CC(=O)Nc2nc(C)cs2)cc1	29.5	u	-3.8%	20.1*
SMILES	Shiga toxin inh	Marburg entry inh	Lassa entry inh	Cycloheximide cs
NC(=O)C1CCN(C(=O)c2ccc3ccccc3c2)CC1	32.7*	6.9%[46.1 µM]	12.0%[46.1 µM]	17.2*
O=C1CCC(C(=O)N2CCCO2)CN1Cc1cccc(C(F)(F)F)c1 (stereo not given)	44.1*	7.4%	u	29.0*
O=C(N/N=C\c1ccc(F)cc1)c1ccc(F)cc1	75.3*	u	-12.6%	46.9*
CCOC(=O)Cc1c(C)nc2c(-c3ccccc3OC)c(C)nn2c1C	9.9	7.2%[46.1 µM]	9.2%	-2.0
Cc1nn(-c2ccc(Cl)cc2)c(NC(=O)C(C)C)c(-c2ccccc2)c1=O	4.9	x	x	-0.4
O=C(NNC(=O)c1ccc2c(c1)OCO2)NC1CCCCC1	-5.7	u	4.8%	-4.7
Fc1ccc(CO/N=C2\CCCc3nonc32)cc1	61.4	8.1%	6.0%	26.5
CCCCOc1ccc(C(=O)N2CCC(C)CC2)cc1	15.4	29.5%	u	10.3
COc1ccc2c(c1)C(c1ccccc1OC)CC(=O)O2 (stereo not given)	i	x	x	-0.9
